KB-3-1 cytotox – kills parental KB-3-1 adenocarcinoma cells; KB-3-1 viability, CellTiter-Glo ATP luminescence, 72 h; AID 1347075; 400,000 compounds, 1.4% hits; Potency, µM (titrated, usually from 46.1 µM), usual class: cytotoxic; also: potency is read from the fitted curve at half-maximal effect; nearly all actives have a fitted effect of over 60% in size
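Cytotoxicity in the drug-sensitive parental line KB-3-1 was scored as loss of CellTiter-Glo luminescence following 72 h incubation with compound. Values come from curve fitting of normalized concentration-response data.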
A549 tox-1 – A549 cytotoxicity, counter-screen for Nrf2 inhibitors; A549 ARE-Fluc cells, CellTiter-Fluor viability, 18-24 h; Potency, µM (series often up to 46 µM), without a hit: at the highest dose activity change, negative = cytotoxicity, hits mostly inhibitors; 390,000 compounds, 0.16% hits; also: potency is read from the fitted curve at half-maximal effect
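A549 ARE-Fluc cells in 5% FBS OPTI-MEM, 5000 cells/well, rested 2 h then exposed to compounds in concentration-response for 18-24 h at 37 °C. Viability by CellTiter-Fluor fluorescence (Ex 405/Em 525) after 30 min; luciferase luminescence (BugLite, 15 min, RT) read afterwards.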
Nrf2 block – Nrf2 pathway inhibition. A549 ARE-Fluc reporter, luciferase luminescence, 18-24 h. Potency, µM (highest dose often 46 µM), inactives show at the top dose activity change, negative = inhibition, most hits filed as inhibitors. 360,000 compounds, 2.1% hits. AID 504444; also: potency is read from the fitted curve at half-maximal effect; nearly all actives have a fitted effect of over 60% in size
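Nrf2 activity is the BugLite luminescence, read 15 min after reagent at room temperature, following CellTiter-Fluor cytotoxicity readout (30 min, 37C). Compound titrations were applied for 18-24 h to 5000 A549 ARE_Fluc cells/well in 5% FBS OPTI-MEM.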
PI4K2A block – blocks human PI4K2A kinase activity. Q9BTU6. purified PI4K2A, ADP-Glo luminescence, 1 h; hits give low values. activity change, negative = inhibition, % at 76.9 µM. 420,000 compounds, 0.13% hits; in the data active = activity change below about -50%; inconclusive = mostly about -30% to -49%;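 also: -100% = wells without enzyme as full effect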
Target sequence (Q9BTU6 whole entry, looked up): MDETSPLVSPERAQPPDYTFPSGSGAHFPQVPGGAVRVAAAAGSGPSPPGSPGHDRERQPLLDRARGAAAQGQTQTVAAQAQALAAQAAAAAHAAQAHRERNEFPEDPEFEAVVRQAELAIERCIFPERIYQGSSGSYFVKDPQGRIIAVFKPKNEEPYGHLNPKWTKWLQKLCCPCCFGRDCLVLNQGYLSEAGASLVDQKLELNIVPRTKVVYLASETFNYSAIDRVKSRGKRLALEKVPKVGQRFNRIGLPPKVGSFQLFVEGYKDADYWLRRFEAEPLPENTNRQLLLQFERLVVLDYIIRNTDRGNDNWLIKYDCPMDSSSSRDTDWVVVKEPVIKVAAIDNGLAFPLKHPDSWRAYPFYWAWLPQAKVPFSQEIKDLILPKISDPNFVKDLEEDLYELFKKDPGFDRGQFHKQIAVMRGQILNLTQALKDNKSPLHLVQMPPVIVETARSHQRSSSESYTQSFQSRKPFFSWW
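In this quantitative HTS, ADP production by PI4K2A was quantified luminescently after 1 h at ambient temperature; 100 microM adenosine served as plate-quality control.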
Giardia kill – Giardia lamblia killing; Giardia lamblia trophozoite viability; 340,000 compounds, 0.15% hits; activity change, % at 7.66 µM, hits read low; AID 540267; in the data active = activity change below about -80%; inconclusive = between about -30% and that limit;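 also: parasites exposed to compound for two days anaerobically before the ATP read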
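Media and compound were dispensed first, then trophozoites at 100 cells/well; plates sat 48 hrs at 37 deg C without oxygen before ATP luminescence reagent was added and read after 15-30 min at room temperature.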
KB-V1 cytotox – kills drug-selected multidrug resistant KB-V1 cells; KB-V1 MDR cells viability, CellTiter-Glo, 72 h; Potency, µM (series often up to 46.1 µM), actives largely listed as cytotoxic; 400,000 compounds, 3.4% hits; AID 1347076; also: potency is read from the fitted curve at half-maximal effect; nearly all actives have a fitted effect of over 60% in size
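KB-V1 cells (P-gp-expressing MDR subline of KB-3-1) in phenol-red-free DMEM with 10% FBS were exposed to library compounds over a concentration series for 72 h at 37 degrees C. Viability read by CellTiter-Glo luminescence; concentration-effect curves fitted after normalization.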
FLuc counter 3 – firefly luciferase inhibition, Nrf2 hit validation; purified firefly luciferase, luminescence inhibition; shares compounds with Nrf2 block; Potency, µM (doses to about 57.5 µM), inactives show at the highest dose activity change, negative = inhibition, hits mostly inhibitors; 1,400 compounds, 4% hits; also: potency is read from the fitted curve at half-maximal effect; nearly all actives have a fitted effect of over 65% in size
A549 tox-2 – toxic to A549 ARE-Fluc cells in Nrf2 counterscreen. Potency, µM (series often up to 46.1 µM), for the others: at the highest dose activity change, negative = cytotoxicity, actives largely listed as inhibitors. AID 720523. shares compounds with Nrf2 block. 1,400 compounds, 2% hits. A549 ARE-Fluc cells, cytotoxicity counterscreen;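 also: potency is read from the fitted curve at half-maximal effect; cells exposed to compounds for 18 to 24 hours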
ARE-Fluc inh – Nrf2 inhibition confirmed, A549 ARE-luciferase. shares compounds with Nrf2 block. A549 ARE-firefly luciferase reporter, luminescence. Potency, µM (titrated, usually from 46.1 µM), for inactives: at the top dose activity change, negative = inhibition, most hits filed as inhibitors. 1,400 compounds, 74% hits. AID 720524; also: potency is read from the fitted curve at half-maximal effect; nearly all actives have a fitted effect of over 65% in size
Numbers without * were called inactive; i = inactive; ? = inconclusive; . = no result given. Compounds with a hit are over-represented: about 5.7% of the library has one in this group of screens. Unless noted, calls follow the shape of the dose curve; as a rule, active = well fitted curve in the direction sought with a large enough effect; inconclusive = small, poorly fitted or top-dose-only effect, or another doubt; inactive = no such curve, though single readings can be large; an effect the other way counts as inactive or inconclusive. Unless noted, % is scaled to controls: 0 for no effect and ±100 for the full control effect.

SMILES	KB-3-1 cytotox	A549 tox-1	Nrf2 block	PI4K2A block	Giardia kill	KB-V1 cytotox	FLuc counter 3	A549 tox-2	ARE-Fluc inh
Cc1ccc(-c2onc(C)c2C)cc1S(=O)(=O)N1c2ccccc2CC1C (centres undefined)	?	-19%	8.2µM*	1	.	i	2%	-7%	?
COc1cc(OC)c(/C=C/c2ccc3ccccc3[n+]2C)c(OC)c1	0.73µM*	.	.	.	.	i	1%	?	1.6µM*
CC(C)Oc1cccc(C(=O)C2CCCN(Cc3cnc(N4CCOCC4)s3)C2)c1 (centres undefined)	i	-18%	9.2µM*	4	8	i	2%	-10%	.
CCOC(=O)/C(=C\c1ccc(N2CCC(c3ccccc3)=N2)cc1)C(C)=O	.	17%	116%	-3	13	.	.	.	.
COCc1nc2ccccc2n1Cc1ccc(C(C)(C)C)cc1	i	7%	.	-1	.	i	.	.	.
CCCNc1nc2c(c(=O)n(C)c(=O)n2C)n1CCC(C)C	?	-20%	9.2µM*	8	-7	i	2%	-5%	?
Cn1cc(/C=C/c2cc[n+](C)cc2)c2cc(F)ccc21	i	?	1.6µM*	-1	-6	i	1%	-26%	1.6µM*
CC(=O)C(C)n1c(CN(C)Cc2ccccc2)nc2c1c(=O)n(C)c(=O)n2C (centres undefined)	i	-2%	?	1	-16	i	.	.	.
COC(=O)[C@]12C[C@H](CC(=O)NCCCCc3ccccc3)C(=O)N(Cc3ccc4c(c3)OCO4)C1=C[C@H](C(C)C)O[C@@H]2C1CC1	.	.	.	-3	.	.	.	.	.
O=C(OC(c1ccc(NS(=O)(=O)c2ccccc2)cc1)(C(F)(F)F)C(F)(F)F)c1ccccc1	?	-13%	?	-1	1	i	.	.	.
COc1ccc(NS(=O)(=O)c2ccccc2C(=O)O)cc1	?	10%	5%	.	.	i	.	.	.
COc1ccc(NC(C)C(=O)Nc2cccc(S(=O)(=O)N3CCOCC3)c2)cc1OC (centres undefined)	?	?	6.5µM*	0	34	?	-8%	-13%	6.5µM*
Cc1nn(-c2ccc(NC(=O)c3ccncc3)cc2)c(C)c1Cl	i	-7%	3.7µM*	2	8	i	-11%	-5%	7.3µM*
CCOC(=O)c1[nH]c2ccc(Cl)cc2c1NC(=O)/C=C/c1ccc2c(c1)OCO2	i	-23%	5.2µM*	1	-5	i	0%	-27%	4.1µM*
COc1ccc(-c2c(C#N)c(SCC(=O)c3cc4ccccc4oc3=O)nc(C)c2C(=O)Nc2ccccc2)cc1	18µM*	-13%	6.5µM*	4	0	?	-19%	-18%	15µM*
Cn1c(C(=O)NCc2cccc(F)c2)cc2cc(S(=O)(=O)N3CCCCC3)ccc21	.	-7%	.	-2	.	.	.	.	.
CC1(C)Cc2ccccc2C(N/N=C/c2ccc([N+](=O)[O-])cc2)=N1	i	-2%	8%	-11	-3	i	.	.	.
O=C1[C@H](Cc2ccccc2)NC/C=C\C[C@@H](c2ccco2)N1Cc1ccccc1	i	.	.	.	.	i	.	.	.
CC(C)Cn1c(N)c(C(=O)COC(=O)c2ccc(Cl)cc2)c(=O)n(C)c1=O	i	-13%	?	-2	-3	i	.	.	.
Nc1cc[n+](CC(=O)c2ccccc2)cc1	?	-11%	8.2µM*	-2	-22	i	3%	-13%	?
CCc1nc2ccccc2c(C(=O)OCC(=O)Nc2ccc(S(=O)(=O)N3CCOCC3)cc2)c1C	i	-17%	?	-16	26	i	.	.	.
CO/N=C/c1ccc(N2CCN(C(=O)c3ccc(Cl)cc3Cl)CC2)c([N+](=O)[O-])c1	13µM*	-28%	6.5µM*	5	18	2.6µM*	-1%	-22%	12µM*
O=C(NCC(c1ccco1)N1CCCC1)c1ccc(Cl)c(S(=O)(=O)N2CCc3ccccc32)c1 (centres undefined)	2.3µM*	8.2µM*	1.3µM*	-5	47	1.6µM*	-14%	-29%	.
CCOc1ccc(S(=O)(=O)N(C(=O)c2ccncc2)c2ccc3oc(C)c(C(=O)OC)c3c2)cc1	.	?	0.65µM*	3	.	.	1%	-15%	-18%
CC(SC1=NS(=O)(=O)c2ccccc21)C(=O)O (centres undefined)	i	-2%	23%	.	-7	i	.	.	.
SMILES	KB-3-1 cytotox	A549 tox-1	Nrf2 block	PI4K2A block	Giardia kill	KB-V1 cytotox	FLuc counter 3	A549 tox-2	ARE-Fluc inh
S=C(Nc1ccc(Br)cc1)OCCN1CCCC12CCC(c1ccccc1)CC2 (centres undefined)	.	.	.	-2	.	.	.	.	.
Cc1ccc(Nc2c3c(nc4nncn24)CCC3)cc1C	.	0%	-7%	-2	.	.	.	.	.
CC(=NNC(=O)CSc1nnc(-c2ccc(C(C)(C)C)cc2)n1-c1ccccc1)c1cccc2ccccc12	.	.	.	-6	.	.	.	.	.
Cc1ccc(S(=O)(=O)NCc2ccncc2)cc1	?	-6%	2.6µM*	-1	27	i	3%	-7%	18µM*
Cc1cccnc1CN1CCN(C(=O)c2cc(COc3ccc4ncccc4c3)on2)CC1	?	-16%	4.1µM*	4	14	6.5µM*	0%	-2%	?
O=C(NC1CCCCC1)C(c1ccncc1)N(Cc1ccc(F)cc1)C(=O)c1ccccn1 (centres undefined)	i	-16%	-17%	-3	6	?	.	.	.
O=C(/C=C/c1ccc(Cl)cc1)NC(=S)Nc1ccc(NC(=O)c2ccco2)cc1	i	-15%	0.82µM*	6	-12	i	0%	-24%	0.82µM*
COc1ccc(S(=O)(=O)c2nnn(-c3ccc(C(C)C)cc3)c2C)cc1	i	-20%	9.2µM*	1	.	?	-1%	-1%	5.2µM*
COc1ccccc1NC(=S)NN=C(C)c1ccccn1	?	-18%	1.2µM*	-13	-14	?	-28%	-22%	2.6µM*
CCN1/C(=C/c2ccc3cc(C)ccc3[n+]2CC)Sc2ccccc21	1.6µM*	?	0.73µM*	-2	29	i	-2%	5.8µM*	.

Source: PubChem
